In PubChem BioAssay (EPA / NIEHS) one finds outcome and AC50 data, which are given here for 4 molecules.

Molecules are shown by their SMILES. Several values for one entry are separate records, joined by “and”; a condition that tells them apart may be missing. Identical values can stand only once. Results filed as inconclusive are left out. More than one record can exist for a structure, and the calls need not agree. Activity calls are given as the source filed them. The calls were made as follows, unless noted: active = hit-call score of the fitted dose curve at least 0.9, where 1 is the maximum; inactive = score below 0.9.

Assay [1] concerns the target Glucocorticoid receptor (Homo sapiens) (UniProt P04150). As to the kind of experiment: ATG_GR_TRANS: Attagene TRANS-FACTORIAL HepG2 Assay for human Glucocorticoid Receptor (GR) (AID 2282978; active = hit-call score of the fitted dose curve at least 0.9, where 1 is the maximum;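 also: activators score as hits since higher reporter transcript over DMSO is fitted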). To be noted: HepG2 Attagene TRANS GR reporter, mRNA transcription. The procedure, abridged: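 Readout is reporter transcript from a chimeric GR-Gal4 acting on GAL4-UAS in transfected human HepG2 liver cells after 24 h exposure, quantified by RT-PCR and capillary electrophoresis. Activation fitted upward against DMSO.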

Assay [2] deals with Oxysterols receptor LXR-alpha (Homo sapiens) (UniProt Q13133). Kind of assay: ATG_LXRa_TRANS: Attagene TRANS-FACTORIAL HepG2 Assay for human Liver X Receptor alpha (LXRa) (AID 2282980; active = hit-call score of the fitted dose curve at least 0.9, where 1 is the maximum). To be noted: HepG2 Attagene TRANS reporter, LXRa transactivation. The method in brief: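 HepG2 cells were transiently transfected with multiplexed reporter units driven by chimeric LXRa–GAL4 fusion proteins, then dosed for 24 h. Reporter mRNA was quantified by RT-PCR, fluorescent labelling and capillary electrophoresis; gain of signal fitted against DMSO baseline.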

The nature of assay [3]: ATG_M_32_TRANS: Attagene TRANS-FACTORIAL HepG2 Assay for M32 Transcription Factor (Internal Marker) (AID 2282984; active = hit-call score of the fitted dose curve at least 0.9, where 1 is the maximum;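 also: transcript level of a background control reporter unit measured by RT-PCR and capillary electrophoresis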). The following applies: HepG2 Attagene TRANS M32 internal marker reporter. The procedure, abridged: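 Internal background reporter in transfected HepG2: after 24 h chemical exposure, RNA reverse-transcribed, reporter cDNA amplified, fluorescently labelled and HpaI-cut, then sized by capillary electrophoresis. Gain of signal fitted against DMSO control.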

The target in assay [4] is Transcriptional activator Myb (Homo sapiens) (UniProt P10242). As to the kind of experiment: ATG_Myb_CIS: Attagene CIS-FACTORIAL HepG2 Assay for human Myeloblastosis (Myb) Proto-Oncogene Transcription Factor (AID 2282986). The following applies: HepG2 Attagene CIS-FACTORIAL Myb reporter transcription; actives raise or lower the signal. The method in brief: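 Reporter mRNA is quantified by RT-PCR and capillary electrophoresis 24 h after dosing HepG2 cells transfected with cis-regulated reporter units, which track endogenous transcription factor activity. Gain and loss of signal are fitted versus DMSO baseline.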

Assay [5] concerns the target Nuclear respiratory factor 1 (Homo sapiens) (UniProt Q16656). Kind of assay: ATG_NRF1_CIS: Attagene CIS-FACTORIAL HepG2 Assay for human Nuclear Respiratory Factor 1 (NRF1) Orphan Gene (AID 2282987). The following applies: HepG2 NRF1 cis-element reporter, Attagene multiplex; actives raise or lower the signal. The method in brief: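 Endogenous NRF1-driven reporter transcription in transfected HepG2 cells after 24 h treatment. Readout: RT-PCR products, 6-FAM labelled and resolved by capillary electrophoresis; changes fitted both directions relative to DMSO.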

Assay [6] in a line: ATG_NFI_CIS: Attagene CIS-FACTORIAL HepG2 Assay for human Nuclear Factor I (NFI) (AID 2282989). To be noted: HepG2 cis-regulatory reporter, NFI response element transcription; actives raise or lower the signal. The procedure, abridged: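 After transient transfection of HepG2 with cis-promoter reporter constructs and 24 h dosing, RNA is reverse-transcribed, amplified, 6-FAM end-labelled and HpaI-digested before capillary analysis. Bidirectional curve fitting against DMSO.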

The target in assay [7] is Myc proto-oncogene protein (Homo sapiens) (UniProt P01106). As to the kind of experiment: ATG_Myc_CIS: Attagene CIS-FACTORIAL HepG2 Assay for human Myelocytomatosis (Myc) Proto-Oncogene Transcription Factor (AID 2282990). The following applies: HepG2, Attagene cis-reporter transcription factor activity; actives raise or lower the signal. The procedure, abridged:
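HepG2, transient MRTU transfection (cis promoters, endogenous TFs); 24 h dosing; TriZol RNA → oligo(dT) RT → PCR → 6-FAM primer extension → HpaI cut → CE. Bidirectional fit vs DMSO.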

The nature of assay [8]: ATG_NF_kB_CIS: Attagene CIS-FACTORIAL HepG2 Assay for human Nuclear Factor Kappa B (NF-kB) (AID 2282991). The following applies: HepG2 Attagene cis-factorial NF-kB reporter mRNA; actives raise or lower the signal. The method in brief:
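Readout is reporter transcript level, gain or loss versus DMSO, measured 24 h post-dose via RT-PCR, fluorescent labelling and capillary electrophoresis. Human HepG2 liver cells carried transiently transfected CIS reporter constructs reflecting endogenous factors.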

Assay [9] can be described thus: ATG_NRF2_ARE_CIS: Attagene CIS-FACTORIAL HepG2 Assay for human Nuclear Factor Erythroid 2 Related Factor 2 (NFR2) response to Antioxidant Response Elements (ARE) (AID 2282992). To be noted: HepG2 Attagene ARE/NRF2 reporter, transcription factor activity; actives raise or lower the signal. The method in brief:
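Using transiently transfected HepG2 cells exposed for 24 h, reporter mRNA levels were determined by RT-PCR with fluorescent primer extension and capillary electrophoresis, analysed for gain or loss of signal against DMSO.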

A short description of assay [10]: ATG_Oct_MLP_CIS: Attagene CIS-FACTORIAL HepG2 Assay for human Octamer-Binding Transcription Factor (Oct) (AID 2282993). To be noted: HepG2 Attagene cis-factorial Oct reporter, mRNA; actives raise or lower the signal. The method in brief: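 Cells of the HepG2 line express promoter-controlled reporter sequences whose mRNA levels, after 24 h treatment, are measured by RT-PCR and capillary electrophoresis. Increases and decreases are scored relative to DMSO.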

Assay [11] is described as follows: BSK_3C_TissueFactor: BioMAP Diversity Plus: 3C Assay for Tissue Factor Biomarker Activity (AID 2282997). To be noted: BioMAP 3C HUVEC, tissue factor biomarker readout; actives raise or lower the signal. The method in brief:
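Readout: Tissue Factor ELISA. Cells: human primary umbilical vein endothelium. Time: 24 h after dosing. Analysis: bidirectional fit, DMSO baseline.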

Assay [12] in a line: BSK_3C_uPAR: BioMAP Diversity Plus: 3C Assay for Urokinase-type plasminogen activator receptor (uPAR) Biomarker Activity (AID 2282998). The following applies: BioMAP 3C HUVEC, uPAR biomarker ELISA; actives raise or lower the signal. The method in brief:
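Endothelial primary cells of human umbilical vein origin received test chemical; 24 h later uPAR was assayed by ELISA. Fitting was bidirectional, DMSO as negative control.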

A short description of assay [13]: BSK_3C_VCAM1: BioMAP Diversity Plus: 3C Assay for Vascular cell adhesion molecule 1 (VCAM1) Biomarker Activity (AID 2282999). To be noted: BioMAP 3C HUVEC, VCAM1 ELISA, cytokine-stimulated; actives raise or lower the signal. The method in brief: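 Activity fitted in both directions relative to DMSO, with ELISA measurement of the surface marker on primary HUVEC (3C) at 24 h post-treatment; parallel SRB staining (0.1% SRB, TCA-fixed, 560 nm) flagged overt cytotoxicity.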

Assay [14] is described as follows: BSK_4H_Eotaxin3: BioMAP Diversity Plus: 4H Assay for Eotaxin 3 Biomarker Activity (AID 2283000).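 As to outcome: CCL26 protein level quantified by ELISA in parallel with SRB cytotoxicity check.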 The following applies: primary human endothelial cells (HUVEC); actives raise or lower the signal. The method in brief: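 HUVEC, 24 h post-dose, ELISA for Eotaxin-3/CCL26. Gain or loss of signal fitted bidirectionally vs DMSO baseline.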
The target of assay [15] is Hepatocyte nuclear factor 4-alpha (Homo sapiens) (UniProt P41235). As to the kind of experiment: ATG_HNF4a_TRANS: Attagene TRANS-FACTORIAL HepG2 Assay for human Hepatocyte Nuclear Factor 4 alpha (HNF4a) (AID 2282982; active = hit-call score of the fitted dose curve at least 0.9, where 1 is the maximum). The following applies: HepG2 HNF4a transactivation reporter, mRNA readout. The procedure, abridged:
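Activity of an exogenous HNF4a–Gal4 fusion scored as induced GAL4-UAS reporter transcripts after 24 h chemical exposure of transfected human HepG2 cells. Read-out via RT-PCR with 6-FAM labelling and capillary electrophoresis; rise over DMSO baseline.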

Assay [16] is described as follows: ATG_M_06_TRANS: Attagene TRANS-FACTORIAL HepG2 Assay for M06 Transcription Factor (Internal Marker) (AID 2282983; active = hit-call score of the fitted dose curve at least 0.9, where 1 is the maximum). The following applies: HepG2 Attagene TRANS M06 internal marker reporter. The procedure, abridged: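 In this multiplexed HepG2 system, compounds are incubated 24 h with cells carrying GAL4-UAS reporter units. Reporter RNA is amplified and resolved by capillary electrophoresis, and induction is scored against DMSO.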

For assay [17], the target named is Cellular tumor antigen p53 (Homo sapiens) (UniProt P04637). As to the kind of experiment: ATG_p53_CIS: Attagene CIS-FACTORIAL HepG2 Assay for human p53 Transcription Factor (AID 2282994). The following applies: HepG2 p53 cis-element reporter, Attagene mRNA; actives raise or lower the signal. The method in brief: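 In HepG2 cells, reporter transcription units under cis-regulatory promoters were transiently introduced. Following 24 h treatment, RNA was processed to labelled, digested cDNA fragments read by capillary electrophoresis; fitting was bidirectional versus DMSO.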

Assay [18] has as its target Nuclear receptor subfamily 4 group A member 2 (Homo sapiens) (UniProt P43354). As to the kind of experiment: ATG_NURR1_TRANS: Attagene TRANS-FACTORIAL HepG2 Assay for human Nuclear Receptor Related Protein 1 (NURR1) (AID 2282985; active = hit-call score of the fitted dose curve at least 0.9, where 1 is the maximum). To be noted: HepG2 Attagene TRANS reporter, mRNA readout. The procedure, abridged:
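Reporter transcript induction, measured by RT-PCR with fluorescent labelling, HpaI digestion and capillary electrophoresis, after 24 hr dosing of human HepG2 cells transiently expressing an exogenous NR-Gal4 fusion with GAL4-UAS-driven reporters; DMSO as baseline.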

Transcriptional activator Myb (Homo sapiens), sequence (P10242 whole entry, looked up): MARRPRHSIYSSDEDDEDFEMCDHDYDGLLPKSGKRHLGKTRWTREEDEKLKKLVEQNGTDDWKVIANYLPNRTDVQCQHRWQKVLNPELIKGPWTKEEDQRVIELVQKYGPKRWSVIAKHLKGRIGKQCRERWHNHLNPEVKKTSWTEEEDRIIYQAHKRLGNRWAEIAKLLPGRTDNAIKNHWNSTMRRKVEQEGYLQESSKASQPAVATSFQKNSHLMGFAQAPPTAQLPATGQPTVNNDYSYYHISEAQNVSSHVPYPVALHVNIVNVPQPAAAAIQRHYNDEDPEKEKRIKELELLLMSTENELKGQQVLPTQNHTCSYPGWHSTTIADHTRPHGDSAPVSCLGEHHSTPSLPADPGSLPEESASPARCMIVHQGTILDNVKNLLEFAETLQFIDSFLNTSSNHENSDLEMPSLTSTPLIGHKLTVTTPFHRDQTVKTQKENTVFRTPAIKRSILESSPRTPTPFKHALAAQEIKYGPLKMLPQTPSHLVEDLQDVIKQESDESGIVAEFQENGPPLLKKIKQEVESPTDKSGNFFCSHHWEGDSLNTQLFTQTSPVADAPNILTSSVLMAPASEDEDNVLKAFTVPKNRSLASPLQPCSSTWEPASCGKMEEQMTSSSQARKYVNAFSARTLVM
Myc proto-oncogene protein (Homo sapiens), sequence (P01106 whole entry, looked up): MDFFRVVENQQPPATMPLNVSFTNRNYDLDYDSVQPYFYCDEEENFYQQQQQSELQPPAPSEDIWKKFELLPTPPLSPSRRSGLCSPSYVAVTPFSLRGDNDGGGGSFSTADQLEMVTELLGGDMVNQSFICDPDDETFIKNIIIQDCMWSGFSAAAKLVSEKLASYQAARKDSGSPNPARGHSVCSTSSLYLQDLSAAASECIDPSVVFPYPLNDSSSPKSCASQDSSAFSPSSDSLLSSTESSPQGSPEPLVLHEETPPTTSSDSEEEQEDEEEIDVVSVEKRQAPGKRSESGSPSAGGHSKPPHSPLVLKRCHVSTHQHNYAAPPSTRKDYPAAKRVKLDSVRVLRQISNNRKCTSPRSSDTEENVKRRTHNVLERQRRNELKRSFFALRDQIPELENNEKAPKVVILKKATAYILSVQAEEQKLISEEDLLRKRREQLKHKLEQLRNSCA
Glucocorticoid receptor (Homo sapiens), sequence (P04150 whole entry, looked up, the tested form may be a part): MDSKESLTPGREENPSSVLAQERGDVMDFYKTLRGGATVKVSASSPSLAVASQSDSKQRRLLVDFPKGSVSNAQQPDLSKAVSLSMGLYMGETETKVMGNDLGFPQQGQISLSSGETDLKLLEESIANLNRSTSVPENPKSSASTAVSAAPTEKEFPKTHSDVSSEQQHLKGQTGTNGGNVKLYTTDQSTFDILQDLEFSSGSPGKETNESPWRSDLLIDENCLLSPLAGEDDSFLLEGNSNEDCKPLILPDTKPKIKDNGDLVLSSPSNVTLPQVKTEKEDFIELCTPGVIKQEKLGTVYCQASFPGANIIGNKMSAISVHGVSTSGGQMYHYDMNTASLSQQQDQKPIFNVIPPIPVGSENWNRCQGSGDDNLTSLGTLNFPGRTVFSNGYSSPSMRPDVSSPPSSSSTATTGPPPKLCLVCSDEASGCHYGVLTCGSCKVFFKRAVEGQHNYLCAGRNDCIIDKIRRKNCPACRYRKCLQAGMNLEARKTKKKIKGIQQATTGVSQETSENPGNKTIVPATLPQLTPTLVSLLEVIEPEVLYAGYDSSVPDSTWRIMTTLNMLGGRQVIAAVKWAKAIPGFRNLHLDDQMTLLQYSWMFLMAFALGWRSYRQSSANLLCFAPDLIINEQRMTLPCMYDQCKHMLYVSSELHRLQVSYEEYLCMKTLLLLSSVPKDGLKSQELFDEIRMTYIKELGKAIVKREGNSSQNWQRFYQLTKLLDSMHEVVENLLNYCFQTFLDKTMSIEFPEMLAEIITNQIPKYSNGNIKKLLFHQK
Hepatocyte nuclear factor 4-alpha (Homo sapiens), sequence (P41235 whole entry, looked up, the tested form may be a part): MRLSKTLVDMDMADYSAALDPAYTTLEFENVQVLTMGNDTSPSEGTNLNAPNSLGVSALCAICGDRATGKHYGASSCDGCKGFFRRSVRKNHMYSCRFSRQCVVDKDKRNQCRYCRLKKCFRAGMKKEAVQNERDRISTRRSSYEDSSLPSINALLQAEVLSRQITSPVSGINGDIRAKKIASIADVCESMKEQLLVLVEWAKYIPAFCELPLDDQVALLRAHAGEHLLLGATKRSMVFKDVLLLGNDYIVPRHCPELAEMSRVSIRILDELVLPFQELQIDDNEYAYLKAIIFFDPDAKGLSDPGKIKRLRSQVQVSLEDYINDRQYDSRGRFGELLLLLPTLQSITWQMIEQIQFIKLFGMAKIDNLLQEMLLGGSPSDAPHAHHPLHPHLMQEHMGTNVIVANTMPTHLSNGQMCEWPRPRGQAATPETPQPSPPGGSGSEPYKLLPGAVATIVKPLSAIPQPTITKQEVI
Cellular tumor antigen p53 (Homo sapiens), sequence (P04637 whole entry, looked up, the tested form may be a part): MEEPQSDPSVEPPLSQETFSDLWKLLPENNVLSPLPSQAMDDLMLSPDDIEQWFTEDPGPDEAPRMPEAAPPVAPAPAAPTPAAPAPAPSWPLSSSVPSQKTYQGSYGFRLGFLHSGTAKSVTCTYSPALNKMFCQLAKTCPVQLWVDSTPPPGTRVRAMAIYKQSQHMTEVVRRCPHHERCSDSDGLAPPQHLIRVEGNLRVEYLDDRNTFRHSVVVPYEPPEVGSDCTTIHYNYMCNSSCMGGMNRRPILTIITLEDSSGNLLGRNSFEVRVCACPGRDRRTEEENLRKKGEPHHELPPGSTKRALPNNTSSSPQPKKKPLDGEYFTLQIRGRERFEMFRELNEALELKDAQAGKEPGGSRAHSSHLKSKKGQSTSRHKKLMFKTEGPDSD
Nuclear respiratory factor 1 (Homo sapiens), sequence (Q16656 whole entry, looked up): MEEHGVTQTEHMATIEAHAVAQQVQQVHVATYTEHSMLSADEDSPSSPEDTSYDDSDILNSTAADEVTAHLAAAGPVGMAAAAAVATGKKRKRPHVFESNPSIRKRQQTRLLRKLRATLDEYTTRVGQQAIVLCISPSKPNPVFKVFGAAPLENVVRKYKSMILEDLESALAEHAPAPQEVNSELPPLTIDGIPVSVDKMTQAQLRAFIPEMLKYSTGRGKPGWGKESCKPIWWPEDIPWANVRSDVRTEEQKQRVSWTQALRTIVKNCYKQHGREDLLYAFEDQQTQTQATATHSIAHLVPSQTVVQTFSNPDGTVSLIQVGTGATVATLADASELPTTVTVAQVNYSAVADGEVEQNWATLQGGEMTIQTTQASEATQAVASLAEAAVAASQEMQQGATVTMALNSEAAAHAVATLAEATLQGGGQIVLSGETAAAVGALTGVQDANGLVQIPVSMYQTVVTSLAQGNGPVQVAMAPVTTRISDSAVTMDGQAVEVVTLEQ
Oxysterols receptor LXR-alpha (Homo sapiens), sequence (Q13133 whole entry, looked up, the tested form may be a part): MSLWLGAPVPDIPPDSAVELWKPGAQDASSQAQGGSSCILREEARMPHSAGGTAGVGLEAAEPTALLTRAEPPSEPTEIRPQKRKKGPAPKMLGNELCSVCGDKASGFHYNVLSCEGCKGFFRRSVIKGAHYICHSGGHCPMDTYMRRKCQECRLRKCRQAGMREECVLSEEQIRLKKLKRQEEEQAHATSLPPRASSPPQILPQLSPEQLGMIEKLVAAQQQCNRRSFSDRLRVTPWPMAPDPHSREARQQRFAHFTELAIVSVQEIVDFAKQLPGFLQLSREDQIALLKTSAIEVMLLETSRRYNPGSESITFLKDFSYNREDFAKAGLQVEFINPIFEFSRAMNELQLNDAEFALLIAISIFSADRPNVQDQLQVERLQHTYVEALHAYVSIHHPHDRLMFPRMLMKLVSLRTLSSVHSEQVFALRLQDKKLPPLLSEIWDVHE
Nuclear receptor subfamily 4 group A member 2 (Homo sapiens), sequence (P43354 whole entry, looked up, the tested form may be a part): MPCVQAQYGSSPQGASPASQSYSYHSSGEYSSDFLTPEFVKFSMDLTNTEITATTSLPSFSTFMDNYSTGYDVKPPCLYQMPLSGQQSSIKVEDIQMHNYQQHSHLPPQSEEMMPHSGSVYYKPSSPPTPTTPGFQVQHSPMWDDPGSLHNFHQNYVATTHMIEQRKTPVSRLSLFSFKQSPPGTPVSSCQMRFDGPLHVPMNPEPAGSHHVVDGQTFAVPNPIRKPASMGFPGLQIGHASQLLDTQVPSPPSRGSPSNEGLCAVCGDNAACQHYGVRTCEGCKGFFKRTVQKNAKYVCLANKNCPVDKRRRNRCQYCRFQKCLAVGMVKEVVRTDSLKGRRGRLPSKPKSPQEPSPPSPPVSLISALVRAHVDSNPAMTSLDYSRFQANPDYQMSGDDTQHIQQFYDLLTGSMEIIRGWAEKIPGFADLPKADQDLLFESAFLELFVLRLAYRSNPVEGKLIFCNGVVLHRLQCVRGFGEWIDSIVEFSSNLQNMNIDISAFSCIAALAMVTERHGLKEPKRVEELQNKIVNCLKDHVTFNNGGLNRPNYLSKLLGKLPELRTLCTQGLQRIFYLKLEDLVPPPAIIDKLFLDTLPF

With `ClC(Cl)c1ccccc1`, the call in [1], in assay [2], in [3], in [4], in assay [5] and in assay [6] was inactive. Moreover, the outcome in assay [7], in assay [8], in assay [9], in assay [10], in [11] and in assay [12] was inactive. In addition, the result in assay [13] and in assay [14] was inactive.
As to `CCN(CC)C1CCCCC1`, the result in [1], in assay [15], in assay [16], in [3], in [4] and in assay [5] was inactive. For the same molecule, the result in [6], in assay [7], in assay [8], in assay [9], in [10] and in assay [17] was inactive.
On to `COC(N)=O`, for which the result in assay [1], in [2], in [15], in assay [16], in assay [4] and in assay [5] was inactive. The outcome in assay [6], in assay [7], in [8], in [9], in assay [10] and in assay [17] was inactive.
On to `C=CC(=O)OCC(F)(F)C(F)F`, for which the call in assay [1], in [15], in assay [16], in assay [3], in assay [18] and in [4] was inactive. The result in assay [5], in assay [6], in [7], in assay [10], in [11] and in [12] was inactive. Further, the AC50 is 76 µM (active) in assay [8]; 50.3 µM (active) in [9]; 206 µM (active) in assay [17]; 24.6 µM (active) in [11]; 35.5 µM (active) and 37 µM (active) in [13]; 30 µM (active) and 21 µM (active) in [14].
